An excerpt weighted towards active compounds, which were near 4.1% of everything screened.
ssDAF-12 act: S. stercoralis DAF-12 nuclear receptor activators, primary screen, cell-based, luminescence, HEK293, GRIP1 co-expression, lit1-tk-luc. Nuclear hormone receptor DAF-12 (Strongyloides stercoralis). HEK293 ssDAF-12/GRIP1 lit1-tk-luc reporter; % of 3 µM dafachronic acid response. activation, % at 6.8 µM. 370,000 compounds, 1% hits. AID 652126, 2013;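 active = activation above the mean over all tested compounds plus 3 SD, cut at about 0.9% in these data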;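 note: 0% = DMSO-only wells and 100% = 3 µM delta7-dafachronic acid wells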
DAX1 inh-1: DAX1 (NR0B1) inhibitors, primary screen, cell-based, HEK293, Gal4-DAX1, luciferase luminescence. Nuclear receptor subfamily 0 group B member 1 (Homo sapiens), P51843. HEK293 Gal4-DAX1 luciferase reporter. inhibition, % at 6.75 µM. 340,000 compounds, 0.99% hits. AID 504766, 2011;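 active = inhibition above the mean over all tested compounds plus 3 SD, cut at about 4.2% in these data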;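 note: 0% = DAX1-transfected cells with DMSO and 100% = empty-vector control cells with DMSO; inhibition shows as a rise in luminescence from relieved DAX1 repression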
Target sequence (P51843 207-470 limits assumed): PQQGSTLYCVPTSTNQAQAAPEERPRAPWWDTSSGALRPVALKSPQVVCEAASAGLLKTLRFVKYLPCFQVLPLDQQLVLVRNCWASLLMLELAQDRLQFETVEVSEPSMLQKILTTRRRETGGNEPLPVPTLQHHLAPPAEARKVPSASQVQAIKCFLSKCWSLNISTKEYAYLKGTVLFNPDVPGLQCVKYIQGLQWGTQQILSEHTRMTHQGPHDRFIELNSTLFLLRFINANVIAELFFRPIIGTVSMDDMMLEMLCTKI
DAX1 inh-2: DAX1 (NR0B1) inhibitors on StAR promoter, primary screen, cell-based, luminescence, SF-1 (NR5A1), full-length DAX-1; 370,000 compounds, 1.1% hits; AID 652010, 2013; inhibition, % at 6.8 µM; HEK293T StAR-luciferase reporter, SF-1/DAX-1 repression relief;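 active = inhibition above the mean over all tested compounds plus 3 SD, cut at about 3.6% in these data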;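 note: 0% = DAX-1 cells with DMSO and 100% = cells lacking DAX-1 with DMSO; higher inhibition means more luminescence from relief of DAX-1 repression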
hgDAF12 agonist: H. glycines DAF-12 receptor agonists, primary screen, cell-based, luminescence, HEK293, GAL4 fusion, UAS-luciferase; activation, % at 6.8 µM; AID 687014, 2013; HEK293 GAL4-hgDAF12 UAS-luciferase reporter, agonist luminescence; normalized to butyrate control; Nuclear hormone receptor DAF-12 (Heterodera glycines), GAL4 fusion; 370,000 compounds, 1.8% hits;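 active = activation above a cutoff set at the mean of all screened compounds plus 3 SD, cut at about 10% in these data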;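 note: 0% = DMSO wells and 100% = sodium butyrate wells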
hcDAF-12 act: H. contortus DAF-12 nuclear receptor activators, primary screen, cell-based, luminescence, HEK293, lit1-tk-luc reporter; HEK293 hcDAF-12 lit1-tk-luc reporter; 0% DMSO, 100% Δ7-dafachronic acid; activation, % at 6.8 µM; 370,000 compounds, 1.4% hits; AID 652067, 2013;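 active = activation above the mean of all tested compounds plus 3 SD, cut at about 5.5% in these data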;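 note: 100% = response to 3 µM Δ7-dafachronic acid high control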
Numbers without * were called inactive; nt = no result given.

SMILES | ssDAF-12 act | DAX1 inh-1 | DAX1 inh-2 | hgDAF12 agonist | hcDAF-12 act
O=C(NNC(=O)c1ccncc1)Nc1ccc(N=Nc2ccccc2)cc1 | 1 | 0 | 2 | 10* | 5
O=C(Cc1ccc(Cl)cc1)Nc1ccc(SC(F)F)cc1 | 0 | 1 | 1 | 11* | 1
CC/C(C)=N/Nc1nc(-c2cc3cccc(OC)c3oc2=O)cs1 | -1 | nt | 2 | 12* | 5
CCOC(=O)NC(=O)C(=CNc1ccc(C)cc1)C(=O)NC(=O)OCC | 0 | 1 | 0 | 0 | 6.5*
CC1CCc2c(sc3ncn(CCO)c(=O)c23)C1 (stereo unspecified) | -1 | 0 | 2 | 7 | 2
CCCC(=O)OC12CCCN(C1)/C(=C/c1cccc(Cl)c1)C2 (stereo unspecified) | -1 | nt | -1 | -3 | -2
Oc1ccc(/C=C/c2ccc3cccc(O)c3n2)cc1Br | -1 | 1 | 1 | 10* | 2
CC(=O)c1ccc(NC(=O)Nc2cccc3ccccc23)cc1 | 0 | 1 | 3.7* | 4 | -1
COc1ccc(/C=N/NC(=O)c2cccs2)c2ccccc12 | 0 | 4 | 1 | 11* | 3
c1ccc(-c2noc(-c3cccnc3)n2)cc1 | 0 | 0 | 3.6* | 9 | 3
Cc1ccc(S(=O)(=O)c2nc(Nc3ccccc3N3CCOCC3)sc2Cl)cc1 | -2 | 0 | 0 | -2 | -2
Cc1ccc(SCC(=O)N2CCN(c3ccccn3)CC2)cc1 | -1 | 1 | 0 | 4 | -1
O=C(Nc1c(F)cc(F)cc1Br)c1cc(S(=O)(=O)N2CCN(c3ccccn3)CC2)ccc1F | -2 | 4.7* | -2 | -1 | -3
COC(=O)c1cc2c(c3c4cc(F)ccc4n(S(=O)(=O)c4cccc(C)c4)c13)C(=O)N(C)C2 | -1 | nt | -1 | 0 | 2
CC1=C(C(=O)Nc2ccccn2)C(c2ccc(Cl)cc2)NC(=S)N1 (stereo unspecified) | 0 | 0 | 2 | 9 | 1
COC(=O)c1cc2c(c3c4cc(OC)ccc4n(S(=O)(=O)c4cccc(C)c4)c13)C(=O)N(Cc1ccc(C(F)(F)F)cc1)C2 | -1 | nt | 0 | 1 | 2
CCOC(=O)c1cc(C#N)c(SCC(N)=O)[nH]c1=O | -2 | 4.5* | 0 | 2 | 1
CCn1c(NC(=O)c2ccccc2)nc2ccccc21 | 2.3* | nt | -1 | 3 | 5
S=c1nc[nH]c2c1[nH]c1ccccc12 | 0 | 2 | 0 | 0 | 5
Cc1cc(C(=O)COC(=O)CC2Sc3ccccc3NC2=O)c(C)n1-c1cccc(C(F)(F)F)c1 (stereo unspecified) | 1.2* | 0 | 0 | 2 | 4
Brc1ccc(CN2CCCc3nc(-c4ccccc4)ccc32)cc1 | 1 | nt | -1 | 5 | 2
NNc1nc2c(-c3cccc(C(F)(F)F)c3)nnn2c2ccccc12 | 0 | 0 | 0 | -2 | 6.5*
Cc1ccc(N=CC=C2OC(C)(C)C(C)(C)O2)cc1 | -2 | -1 | 0 | 4 | 5.7*
CCCCCn1nnnc1C1(C)CN(S(C)(=O)=O)CC(=O)N1Cc1ccco1 (stereo unspecified) | 0 | nt | 0 | 6 | -1
Nc1c(-c2ccccc2)cnn1-c1ccc(C(=O)O)cc1 | 0 | 0 | 2 | 12* | 3
SMILES | ssDAF-12 act | DAX1 inh-1 | DAX1 inh-2 | hgDAF12 agonist | hcDAF-12 act
COc1ccc(Cl)cc1NC(=O)COC(=O)C1COc2ccccc2O1 (stereo unspecified) | 1.0* | 0 | 0 | 1 | 6
CCN(c1ccccc1)S(=O)(=O)c1cccc(C(=O)OCC(=O)c2c(N)n(C)c(=O)n(C)c2=O)c1 | -1 | 0 | -2 | 1 | -1
CC(=O)N1C[C@@H](CO)[C@@H]2C[C@H]1c1ccccc1N2C | -1 | nt | 0 | 3 | 0
COc1ccc(OCc2cc(C(=O)N3CCCCCC3)no2)c(Cl)c1 | 0 | 1 | 4.1* | 9 | -1
CN(CCOC(=O)CCCc1ccccc1)C1CN(Cc2cn(Cc3ccccc3F)nn2)S(=O)(=O)C1 (stereo unspecified) | -1 | nt | -1 | 1 | -2
O=C(CSc1nnc(-c2cccnc2)o1)c1cc2ccccc2oc1=O | -1 | 1 | 1 | 12* | 3
O=C(NCCc1c[nH]c2ccccc12)OCc1cn(Cc2ccccc2Cl)nn1 | 0 | nt | 0 | -2 | -1
O=C(COC(=O)C1CC1)Nc1ccc(N=Nc2ccccc2)cc1 | 1 | 2 | 3 | 13* | 4
CCCCN=C(N)NC(=O)OCc1ccccc1 | 0 | nt | 2 | 5 | 4
COc1cc(C2C3=C(COC3=O)OC(C)(C)Oc3cc4c(cc32)OCO4)cc(OC)c1OC (stereo unspecified) | 0 | 0 | 4.1* | -5 | -1
CCOC(=O)N1CCN(C(=O)C[C@H]2C[C@@]3(C(=O)OC)C(=C[C@H](C(C)C)O[C@@H]3C3CC3)N(Cc3ccccc3)C2=O)CC1 | -1 | nt | 0 | -1 | -1
Cc1ccc(C(=O)NCCc2c[nH]c3ccccc23)s1 | 1.3* | 1 | 1 | 10 | 1
CN(C)c1ccc(/C=N/NC(=O)c2ccc3c(c2)OCCO3)cc1 | -1 | 1 | 3 | 7 | 4
O=C(Nc1ccccc1[N+](=O)[O-])NC1CCCCN(Cc2cccc(Cl)c2)C1=O (stereo unspecified) | -2 | nt | 0 | 0 | 0
O=c1oc(Nc2ccccc2F)nc2ccccc12 | 0 | 3 | 1 | 7 | 3
COc1ccc(C(=O)NNC(=S)NC(=O)c2ccc(OC)cc2)cc1 | -1 | 1 | -1 | 3 | 0
Cc1cccc(N2CCN(C(=O)c3cc4c(=O)n(C)c5ccccc5c4n3C)CC2)c1C | 1.9* | -1 | 1 | -2 | -2
Cc1ccc(C(=O)NCCCc2ccccc2)s1 | 0 | 3 | 1 | 10 | 6.2*
c1ccc(CNc2cncnc2)cc1 | 1.1* | 0 | 0 | -2 | 1
CCCN(CCC)CCN1CCN(C(=O)[C@H](CCc2ccccc2)NC(=O)[C@H]2O[C@@H](n3cnc4c(N)ncnc43)[C@H](O)[C@@H]2O)CC1 | -1 | nt | -1 | -5 | -2
O=C(CCc1nc(-c2ccccc2F)no1)NCCc1ccccc1F | -1 | nt | -1 | -2 | -1
COC(=O)CCC(=O)c1oc2ccccc2c1NC(=O)CCCN1C(=O)c2ccccc2C1=O | -1 | 0 | 1 | 0 | 0
